Measured values taken from PubChem BioAssay AID1159580 (chemical genetic matrix, 2015).
Screen size: about 5,500 compounds; about 2,000 (36%) were called active. Inconclusive results (about 18%) are left out. No stated cut-off is given here; in the data, active means normalized growth mostly below about 0.91 (no sharp cut-off); inconclusive means no clear call, values can overlap the other calls; inactive means mostly above about 0.92. The list shows a part of the results.

Assay: chemical genetic growth profiling, strain panel (AID 1159580);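 further: tested at 20 µM; growth read once vehicle control cultures reached saturation at 30 °C; 1 = growth at the plate median or of vehicle wells; lower values mean less growth of the strain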
Settings: growth OD

Measured: normalized growth

CC(C)=CCc1c2c(c3occ(-c4ccc(O)c(O)c4)c(=O)c3c1O)C=CC(C)(C)O2
inactive: S. cerevisiae deletion strains, locus YKL068W, active compounds read low 1 | S. cerevisiae deletion strains, locus YKL085W, strain MDH1 (second series), active compounds read low 0.947 | S. cerevisiae deletion strains, locus YKL085W, strain MDH1, active compounds read low 0.947 | S. cerevisiae deletion strains, locus YKL160W, strain elf1, active compounds read low 0.957 | S. cerevisiae deletion strains, locus YKR026C, strain gcn3, active compounds read low 0.994 | S. cerevisiae deletion strains, locus YKR091W, strain srl3, active compounds read low 0.997 | S. cerevisiae deletion strains, locus YLL001W, strain dnm1, active compounds read low 0.959 | S. cerevisiae deletion strains, locus YLL026W, active compounds read low 0.985 | S. cerevisiae deletion strains, locus YLL041C, strain sdh2, active compounds read low 0.993 | S. cerevisiae deletion strains, locus YLR027C, strain aat2, active compounds read low 0.935 | S. cerevisiae deletion strains, locus YLR102C, strain apc9, active compounds read low 0.957 | S. cerevisiae deletion strains, locus YLR113W, strain HOG1, active compounds read low 0.868 | S. cerevisiae deletion strains, locus YLR258W, strain gsy2, active compounds read low 0.935 | S. cerevisiae deletion strains, locus YLR262C, strain YPT6 (second series), active compounds read low 0.995 | S. cerevisiae deletion strains, locus YLR320W, strain mms22, active compounds read low 0.931 | S. cerevisiae deletion strains, locus YLR342W, strain FKS1, active compounds read low 0.959 | S. cerevisiae deletion strains, locus YLR357W, strain rsc2, active compounds read low 0.873 | S. cerevisiae deletion strains, locus YLR370C, strain arc18, active compounds read low 0.947 | S. cerevisiae deletion strains, locus YLR384C, strain iki3, active compounds read low 0.98 | S. cerevisiae deletion strains, locus YML120C, strain ndi1, active compounds read low 0.956 | S. cerevisiae deletion strains, locus YMR078C, strain ctf18, active compounds read low 0.929 | S. cerevisiae deletion strains, locus YMR125W, strain sto1, active compounds read low 1.01 | S. cerevisiae deletion strains, locus YMR129W, active compounds read low 0.981 | S. cerevisiae deletion strains, locus YMR205C, strain PFK2, active compounds read low 0.957 | S. cerevisiae deletion strains, locus YMR231W, strain pep5, active compounds read low 0.984 | S. cerevisiae deletion strains, locus YNL071W, strain lat1, active compounds read low 0.942 | S. cerevisiae deletion strains, locus YNL183C, strain NPR1, active compounds read low 0.885 | S. cerevisiae deletion strains, locus YNL248C, strain rpa49, active compounds read low 1 | S. cerevisiae deletion strains, locus YNL250W, strain rad50, active compounds read low 0.966 | S. cerevisiae deletion strains, locus YNL271C, strain bni1, active compounds read low 0.943 | S. cerevisiae deletion strains, locus YNL298W, strain CLA4, active compounds read low 0.922 | S. cerevisiae deletion strains, locus YNL322C, strain KRE1 (second series), active compounds read low 0.969 | S. cerevisiae deletion strains, locus YNR049C, strain mso1, active compounds read low 0.985 | S. cerevisiae deletion strains, locus YOL012C, strain htz1 0.238 | S. cerevisiae deletion strains, locus YOR001W, strain rrp6, active compounds read low 0.952 | S. cerevisiae deletion strains, locus YOR070C, strain gyp1, active compounds read low 0.951 | S. cerevisiae deletion strains, locus YOR080W, strain dia2, active compounds read low 0.961 | S. cerevisiae deletion strains, locus YOR083W, strain WHI5, active compounds read low 0.937 | S. cerevisiae deletion strains, locus YOR231W, strain MKK1, active compounds read low 0.917 | S. cerevisiae deletion strains, locus YOR265W, strain rbl2, active compounds read low 0.977 | S. cerevisiae deletion strains, locus YOR270C, strain vph1, active compounds read low 0.925 | S. cerevisiae deletion strains, locus YOR290C, strain snf2, active compounds read low 0.93 | S. cerevisiae deletion strains, locus YPL078C, strain atp4, active compounds read low 0.957 | S. cerevisiae deletion strains, locus YPL106C, strain sse1, active compounds read low 0.919 | S. cerevisiae deletion strains, locus YPL240C, strain hsp82, active compounds read low 0.984 | S. cerevisiae deletion strains, locus YPL256C, strain CLN2, active compounds read low 0.921 | S. cerevisiae deletion strains, locus YPR119W, strain clb2, active compounds read low 0.965 | S. cerevisiae deletion strains, locus YPR141C, strain kar3, active compounds read low 0.985
active: S. cerevisiae deletion strains, locus YKL009W, strain mrt4, active compounds read low 0.867 | S. cerevisiae deletion strains, locus YKR001C, strain vps1, active compounds read low 0.578 | S. cerevisiae deletion strains, locus YLR039C, strain RIC1, active compounds read low 0.235 | S. cerevisiae deletion strains, locus YLR058C, strain SHM2, active compounds read low 0.239 | S. cerevisiae deletion strains, locus YLR221C, strain rsa3, active compounds read low 0.905 | S. cerevisiae deletion strains, locus YLR262C, strain YPT6, active compounds read low 0.298 | S. cerevisiae deletion strains, locus YLR268W, strain sec22, active compounds read low 0.495 | S. cerevisiae deletion strains, locus YLR330W, strain CHS5, active compounds read low 0.36 | S. cerevisiae deletion strains, locus YLR342W, strain FKS1 (second series), active compounds read low 0.195 | S. cerevisiae deletion strains, locus YLR371W, strain rom2, active compounds read low 0.447 | S. cerevisiae deletion strains, locus YLR418C, strain cdc73, active compounds read low 0.252 | S. cerevisiae deletion strains, locus YML016C, strain PPZ1, active compounds read low 0.174 | S. cerevisiae deletion strains, locus YML032C, strain rad52, active compounds read low 0.812 | S. cerevisiae deletion strains, locus YML124C, strain tub3, active compounds read low 0.849 | S. cerevisiae deletion strains, locus YMR058W, strain fet3, active compounds read low 0.755 | S. cerevisiae deletion strains, locus YMR223W, strain ubp8, active compounds read low 0.72 | S. cerevisiae deletion strains, locus YMR307W, strain GAS1, active compounds read low 0.396 | S. cerevisiae deletion strains, locus YNL067W, strain RPL9B, active compounds read low 0.427 | S. cerevisiae deletion strains, locus YNL128W, strain TEP1, active compounds read low 0.202 | S. cerevisiae deletion strains, locus YNL153C, strain GIM3, active compounds read low 0.388 | S. cerevisiae deletion strains, locus YNL209W, strain ssb2, active compounds read low 0.883 | S. cerevisiae deletion strains, locus YNL233W, strain BNI4, active compounds read low 0.401 | S. cerevisiae deletion strains, locus YNL307C, strain MCK1, active compounds read low 0.546 | S. cerevisiae deletion strains, locus YNL322C, strain KRE1, active compounds read low 0.339 | S. cerevisiae deletion strains, locus YNR052C, strain pop2, active compounds read low 0.682 | S. cerevisiae deletion strains, locus YOL006C, strain TOP1, active compounds read low 0.142 | S. cerevisiae deletion strains, locus YOL147C, strain pex11, active compounds read low 0.634 | S. cerevisiae deletion strains, locus YOR061W, strain CKA2, active compounds read low 0.257 | S. cerevisiae deletion strains, locus YOR069W, strain VPS5, active compounds read low 0.546 | S. cerevisiae deletion strains, locus YOR106W, strain vam3, active compounds read low 0.856 | S. cerevisiae deletion strains, locus YOR136W, strain idh2, active compounds read low 0.837 | S. cerevisiae deletion strains, locus YOR144C, strain elg1, active compounds read low 0.723 | S. cerevisiae deletion strains, locus YOR184W, strain ser1, active compounds read low 0.548 | S. cerevisiae deletion strains, locus YOR316C, strain cot1, active compounds read low 0.848 | S. cerevisiae deletion strains, locus YPL051W, strain arl3, active compounds read low 0.913 | S. cerevisiae deletion strains, locus YPL055C, strain LGE1, active compounds read low 0.203 | S. cerevisiae deletion strains, locus YPR163C, strain tif3, active compounds read low 0.735 | S. cerevisiae deletion strains, locus YPR167C, strain met16, active compounds read low 0.739 | S. cerevisiae deletion strains, strain wtn01, active compounds read low 0.533 | S. cerevisiae strains, strain wild type, active compounds read low 0.173
